Source: PubChem BioAssay (National Center for Advancing Translational Sciences (NCATS))
Gal4-VP16 FLuc: counter-screen for ROR gamma inhibitors: Gal4-VP16 reporter; Drosophila S2 Gal4-VP16 UAS-luciferase, luminescence, 20 h; Potency, µM (series often up to 53.6 µM), usual class: inhibitors; actives 3.5% (n = 310,000);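 note: Gal4-VP16 expression switched on by copper sulfate through the metallothionein promoter; nearly all actives have a fitted effect of over 50% in size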
DT40 TDP1 CPT: DT40-hTDP1 cell growth loss with CPT; actives 12% (n = 420,000); Potency, µM (top dose mostly 46.2 µM), hits mostly inhibitors; chicken DT40 Tdp1-/-;hTDP1 cells + 20 nM CPT, ATP luminescence, 48 h; note: nearly all actives have a fitted effect of over 55% in size
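Chicken DT40 Tdp1-/- cells complemented with human TDP1, 400 cells/well, exposed to compounds plus 20 nM camptothecin for at least 48 h at 37 C; viability read as ATP content by CellTiter-Glo luminescence.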
TDP1 block: inhibitors of human tyrosyl-DNA phosphodiesterase TDP1; Q9NUW8; Potency, µM (series often up to 130 µM), usual class: inhibitors; recombinant TDP1, AlphaScreen DNA substrate cleavage; actives 0.28% (n = 350,000); note: nearly all actives have a fitted effect of over 40% in size
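E. coli-derived human Tdp1, 1 nM final. Cpd preinc 15 min RT; substrate 15 nM final, 5 min RT; AS bead mix 10 ug/ml final, 10 min RT. Signal loss = tyrosine-FITC cleavage. No-enzyme wells = max signal.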
RORgamma inh: inhibitors of mouse ROR gamma transcriptional activity. P51450. Drosophila S2 Gal4-RORgamma UAS-luciferase reporter, 20 h. Potency, µM (top dose mostly 53.6 µM), hits mostly inhibitors. actives 5.4% (n = 310,000). AID 2551; note: nearly all actives have a fitted effect of over 60% in size
Target sequence (P51450 whole entry, looked up, the tested form may be a part): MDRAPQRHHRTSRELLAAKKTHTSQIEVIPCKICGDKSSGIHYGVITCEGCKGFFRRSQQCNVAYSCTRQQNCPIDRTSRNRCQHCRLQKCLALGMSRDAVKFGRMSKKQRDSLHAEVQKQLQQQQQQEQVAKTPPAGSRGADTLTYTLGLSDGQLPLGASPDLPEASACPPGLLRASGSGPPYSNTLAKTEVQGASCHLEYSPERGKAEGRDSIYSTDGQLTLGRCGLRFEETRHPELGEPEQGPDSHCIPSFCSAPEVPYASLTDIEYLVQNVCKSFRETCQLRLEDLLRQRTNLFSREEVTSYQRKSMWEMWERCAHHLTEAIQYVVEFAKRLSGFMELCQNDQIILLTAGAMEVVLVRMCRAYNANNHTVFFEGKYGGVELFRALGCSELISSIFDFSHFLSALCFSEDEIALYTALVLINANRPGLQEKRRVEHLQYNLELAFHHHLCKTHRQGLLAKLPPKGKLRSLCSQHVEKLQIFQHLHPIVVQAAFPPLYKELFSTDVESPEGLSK
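A Gal4/UAS one-hybrid system in insect cells: metallothionein-promoter Gal4–ROR gamma fusion plus Photinus luciferase reporter. Copper sulfate 700 uM final, 20 hr ambient incubation, luminescent detection after 10 min with reagent.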
TDP1 cell noCPT: qHTS for Inhibitors of human tyrosyl-DNA phosphodiesterase 1 (TDP1): qHTS in cells in absence of CPT. Potency, µM (series often up to 46.2 µM), actives largely listed as inhibitors. actives 15% (n = 420,000). AID 686978, 2013. DT40 Tdp1-/- hTDP1 cells, no CPT, ATP luminescence, 48 h; note: nearly all actives have a fitted effect of over 55% in size
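Growth of hTDP1-complemented DT40 Tdp1-knockout cells is measured by ATP luminescence after at least 48 hr compound exposure at 37 °C, with DMSO substituting for the 20 nM CPT used in the parallel screen.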
A number is an active result; 0 = inactive; ? = inconclusive; - = no result shown; ! = not confirmed by another sample; [ ] = another dose, or the depositor's remark. Compounds with a hit are over-represented: about 19% of the library has one in this group of screens. Calls come from the whole dose curve; as a rule, active = well fitted curve in the direction sought with a large enough effect; inconclusive = small, poorly fitted or top-dose-only effect, or another doubt; inactive = no such curve, though single readings can be large; an effect the other way counts as inactive or inconclusive.

SMILES	Gal4-VP16 FLuc	DT40 TDP1 CPT	TDP1 block	RORgamma inh	TDP1 cell noCPT
Cc1cccc(N2CCN(CC(=O)NCc3ccc(Cl)cc3)CC2)c1C	0	?	0	0	4.1µM
Cc1coc2c(C)c3oc(=O)c(CC(=O)NCCc4ccc(Cl)cc4)c(C)c3cc12	-	?	0	-	?
O=C(/C=C/c1ccccc1)c1c[nH]c2ccccc12	?	0	-	?	0
Cc1ccc(N2CCn3c2nc2c3c(=O)n(Cc3cccc(Cl)c3)c(=O)n2C)cc1C	-	?	0	-	0
CCC(=O)N1CCc2cc(S(=O)(=O)CCC(=O)N3CCN(c4ccc(F)cc4)CC3)ccc21	0	21µM	0	0	23µM
Cc1ccc(C(=O)CN2/C(=C(\O)c3ccccc3)C(=O)c3ccccc3S2(=O)=O)c(C)c1	?	11.6µM	0	12.6µM	16.4µM
CC(C)CCN1CC(=O)N2Cc3[nH]c4ccccc4c3C[C@H]2C1=O	0	0	-	0	?
COc1ccc(NC(=O)CSC2=NN3CCCC(=O)N=C3S2)c(OC)c1	0	0	0	0	0
COc1cc(/C=C(/C#N)c2ccc(C)cc2)ccc1Oc1ccc([N+](=O)[O-])cn1	0	?	0	0	?
C/C(CS(=O)(=O)c1ccc(Cl)cc1)=N/NC(N)=S	0	0	0	?	0
C#CCN1C(C)=C(C(=O)OC)C(c2cccc([N+](=O)[O-])c2)C(C(=O)OCC)=C1C (stereo not given)	-	0	0	-	?
COc1cccc(CC(=O)N[C@@H](CCSC)c2nc3ccccc3[nH]2)c1	0	?	0	0	?
O=C1CC(c2ccco2)CC(O)=C1C=Nc1cc(Cl)ccc1Cl (stereo not given)	0	0	0	0	0
COCC(=O)Nc1c(C(=O)Nc2ccc3c(c2)OCCO3)oc2ccccc12	0	0	0	?	?
O=C(Nc1cccc(O)c1)C1CC(c2c(F)cccc2Cl)=NO1 (stereo not given)	0	0	-	0	0
Cn1c(=O)c2cc(NC(=S)NC3CCCCC3)ccc2n1Cc1ccc(F)cc1	-	0	-	-	?
CCCCOc1ccc(C(=O)N(Cc2nc(-c3ccc(Cl)cc3)no2)C(C)C)cc1	-	?	0	-	?
COc1cccc(C(=O)Nc2cccc(C(=O)OCc3cc(=O)n4c5c(sc4n3)CCCC5)c2)c1	-	?	0	-	18µM
CN1CCN(C(CNC(=O)C(=O)Nc2cccc(Cl)c2)c2ccc3c(c2)OCO3)CC1 (stereo not given)	-	?	0	-	?
CC(C)N(Cc1ccccc1)C(=O)CN1C(=O)COc2ccc(S(=O)(=O)N3CCCCCC3)cc21	0	15µM	0	0	13µM
CCc1cccc(NC(=O)c2c(C)oc3ncnc(N4CCCCC4)c23)c1	-	13µM	0	-	9.2µM
Cc1ccccc1C(=O)Nc1nc(-c2ccc(Br)cc2)ns1	-	16µM	0	-	21µM
Cc1scc(C(=O)N/N=C/c2ccc(OCC(C)C)cc2)c1C	?	?	0	11.2µM	?
CCCCOC(=O)N1CCOCCOCCN(C(=O)OCCCC)CCOCCOCC1	0	?	0	0	?
O=c1cc(/C=C/c2c(F)cccc2Cl)[nH]c2ccccc12	?	?	0	0	?
SMILES	Gal4-VP16 FLuc	DT40 TDP1 CPT	TDP1 block	RORgamma inh	TDP1 cell noCPT
O=c1c2ccccc2nnn1CSc1nc2cc(Cl)ccc2c(=O)n1Cc1ccco1	-	0	-	-	0
Cc1cc(C(=O)Nc2c(F)cc(F)cc2Br)c(C)o1	10µM	?	0	?	?
CCOC(=O)c1c(C)[nH]sc1=S	?	0	0	6.31µM	0
Cc1ccc(-n2ncc3c(=O)n(CC(=O)NCc4ccco4)cnc32)cc1C	0	10.3µM	0	0	6.51µM
COc1cc(NC(=O)c2noc(C)c2[N+](=O)[O-])c(OC)cc1Cl	0	14.6µM	0	0	6.51µM
CN(Cc1ccccc1)C(=O)c1cccc(NC(=O)Cc2ccc(NC(=O)C3CCN(C(=O)C4CCC4)CC3)cc2)c1	-	?	-	-	23.1µM
COc1ncnc2c1oc1nc(CC(C)C)c3c(c12)CC(C)(C)OC3	0	?	0	0	0
COc1ccc(S(=O)(=O)N2CCN(c3cc(-c4ccccc4)nc4ncnn34)CC2)cc1	?	20.6µM	0	?	16.4µM
CN(C)c1ccc(/C=C/c2ccnc3ccccc23)cc1	-	?	-	-	16µM
CCCCCc1cc(=O)oc2c(C(CCN(CC)CC)c3cc(OC)c(OC)c(OC)c3)c(OC)cc(OC)c12 (stereo not given)	?	?	0	?	18µM
Cc1cccc(/C=N/Nc2cc(N3CCOCC3)nc(N3CCOCC3)n2)c1	?	3.26µM	0	0	16.4µM
O=c1cc(-c2ccccc2)c2ccc3c(c2o1)CN(Cc1ccccc1)CO3	-	0	0	-	?
CC1=NN(/C(=N\c2nnc(C)s2)Nc2ccccc2)[C@H](c2cccc3ccccc23)S1	?	23µM	0	?	?
Cc1cc(SCc2cc(=O)[nH]c3ccccc23)nc2ccccc12	0	23µM	0	0	?
COc1ccc(/C(C)=N/NC(=O)CNC(=O)CCc2ccccc2)c(OC)c1	?	?	0	?	18µM
Cc1csc2nc(-c3cccc(NC(=O)c4c(F)cccc4F)c3)cn12	-	23µM	0	-	23µM
CC(C)(C)NC(=O)CC1C[C@H](C(=O)N2CCOCC2)[C@@]2(C)c3[nH]c4ccccc4c3CCN2C1=O (stereo not given in full)	-	0	0	-	0
O=S(=O)(NCC1CCCO1)c1cc(Cl)ccc1Br (stereo not given)	0	0	0	0	0
CC(=O)Nc1ccc(NC(=O)COC(=O)c2c(C)nn(-c3ccccc3)c2C)cc1	0	?	0	0	?
CCNc1nc(ON=C(C)C)nc(N(C)C)n1	0	?	0	14µM	?
CSC(SC)=C(C#N)C(=O)c1ccccc1	11µM	2.1µM	0	0	2.6µM
O=C(NCCC1CCCCN1S(=O)(=O)c1ccccc1)C(=O)Nc1ccc(F)cc1 (stereo not given)	-	?	0	-	?
CCSc1nc(-c2cccs2)nc2ccccc12	0	14.6µM	0	0	18.4µM
Cn1c2c(c(=O)n(C)c1=O)CN(Cc1ccccc1)CN2	-	0	-	-	0
CC(=O)Nc1ccc(NC(=O)c2ccccc2Sc2ccc([N+](=O)[O-])cc2Cl)cc1	0	0	0	0	?
